Compound activity as filed in PubChem.
A selection: hits, their analogues and other compounds. The true share with any hit is near 14%.
FBPA Giardia inh: inhibitors of Giardia lamblia fructose-1,6-bisphosphate aldolase; A8B2U2; purified Giardia FBPA; Potency, µM (doses to about 59.6 µM), without a hit: at the highest dose activity, negative = inhibition, most hits filed as inhibitors; 290,000 compounds, 0.71% hits; also: potency is read from the fitted curve at half-maximal effect; nearly all actives have a fitted effect of over 55% in size
Target sequence (A8B2U2 whole entry, looked up): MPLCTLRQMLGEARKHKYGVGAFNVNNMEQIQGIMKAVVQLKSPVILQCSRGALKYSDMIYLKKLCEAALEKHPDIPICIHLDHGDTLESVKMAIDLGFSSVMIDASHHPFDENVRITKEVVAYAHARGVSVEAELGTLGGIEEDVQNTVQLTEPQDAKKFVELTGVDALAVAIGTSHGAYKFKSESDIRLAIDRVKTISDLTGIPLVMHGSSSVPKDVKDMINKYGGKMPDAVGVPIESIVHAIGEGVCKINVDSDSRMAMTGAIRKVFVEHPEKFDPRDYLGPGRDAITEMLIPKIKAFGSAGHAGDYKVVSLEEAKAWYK
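Giardia FBPA (40 nM reagent) was preincubated 10 min at RT with compound (up to 57.5 uM final), then substrate plus GAPDH/TPI/NAD/arsenate coupling system with diaphorase/resazurin was added; resorufin fluorescence (525/598 nm) was read after 20 min.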
Sm TGR block: S. mansoni TGR enzyme inhibition | purified TGR, DTNB reduction, TNB absorbance 405 nm | 360,000 compounds, 3% hits | AID 485364 | Potency, µM (highest dose often 114 µM), inactives show at the highest dose activity change, negative = inhibition, hits mostly inhibitors | Q962Y6; also: potency is read from the fitted curve at half-maximal effect; nearly all actives have a fitted effect of over 60% in size
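TGR 20 nM + NADPH 100 uM (dispensed conc.), cpd preinc 15 min RT; start with NADPH (500 uM addition) then DTNB (15 mM addition). Kinetic TNB absorbance, 405 nm filter. Four-parameter Hill fit across titration.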
Pf growth 96h: inhibits malaria parasite growth, 96 h; P. falciparum luciferase reporter growth, 96 h; Potency, µM (series often up to 28.7 µM), for inactives: at the top dose activity change, negative = inhibition, usual class: inhibitors; 320,000 compounds, 6.9% hits; also: potency is read from the fitted curve at half-maximal effect
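Two parasite generations (96 h, 37 C, 5% CO2) of compound exposure in infected erythrocytes (0.05% parasitemia, 2% hematocrit). Luciferase-reporter P. falciparum; decreased luminescence indicates inhibited growth, aimed at apicoplast-acting delayed death.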
Pf growth 48h: P. falciparum growth inhibition at 48 hours (one generation); 310,000 compounds, 5.9% hits; P. falciparum luciferase growth in erythrocytes, 48 h; Potency, µM (doses to about 28.7 µM), for the others: top-dose activity change, negative = inhibition, actives largely listed as inhibitors; AID 504832; also: potency is read from the fitted curve at half-maximal effect
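A one-generation exposure of luciferase-tagged malaria parasites in RPMI 1640/Albumax erythrocyte culture, 37 C and 5% CO2. Inhibition is inferred from decreased luminescence after adding detection reagent.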
HCMV antiviral: human cytomegalovirus inhibition. activity change, negative = inhibition, % at 57.5 µM. 410,000 compounds, 4.5% hits. HFF cells, HCMV-luciferase reporter, 72 h; active compounds read low; in the data active = activity change below about -60%; inconclusive = no clear call, values can overlap the other calls; inactive = above about -39%
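Cell-based, HFFs, 1000 cells/well, 16 h 37C; cpds in DMSO + HCMV-luc, MOI 1 PFU/cell; 72 h 37C; OneGlo luminescence after 5 min RT; norm. to buffer vs Salinomycin 10uM.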
* hit, by the source's call; [ ] = dose if it differs, or a comment. Unless noted, calls follow the shape of the dose curve; as a rule, active = well fitted curve in the direction sought with a large enough effect; inconclusive = small, poorly fitted or top-dose-only effect, or another doubt; inactive = no such curve, though single readings can be large; an effect the other way counts as inactive or inconclusive. % is scaled to controls: 0 for no effect and ±100 for the full control effect.

Results for O=C(CSc1nc2ccccc2o1)N1c2ccccc2Sc2ccc(C(F)(F)F)cc21 ?
FBPA Giardia inh: 3%; Sm TGR block: 1%; Pf growth 96h: inconclusive; Pf growth 48h: 13µM*; HCMV antiviral: -3

How did OCC1COC(c2ccccc2)=N1 (centres undefined) do in these assays?
HCMV antiviral: 69

What do the screens show for `COc1ccc(OC)c(NC(=O)CCN2CC(C)CC(C)C2)c1` (centres undefined)?
FBPA Giardia inh: inconclusive; Sm TGR block: -20%; Pf growth 96h: -18%; Pf growth 48h: 8%

What do the screens show for `CCOC(=O)c1c(CN2CCOCC2)n(-c2ccccc2)c2cc(Br)c(O)cc12`?
FBPA Giardia inh: -26%; Sm TGR block: -2%; Pf growth 96h: 1.9µM*; Pf growth 48h: 1.7µM*; HCMV antiviral: inconclusive

Results for Cc1ccc(/C=N/c2sc3c(c2C#N)CCC3)s1 ?
FBPA Giardia inh: -4%; Sm TGR block: -31%; Pf growth 96h: 7.4µM*; Pf growth 48h: 71%; HCMV antiviral: 48

What do the screens show for `CCN(CC)C(=O)CCn1nc(-c2ccc(C)cc2)c2ccccc2c1=O`?
FBPA Giardia inh: 5%; Sm TGR block: -7%; Pf growth 96h: -2%; Pf growth 48h: 7.4µM*

What do the screens show for `CCn1c2ccccc2c2cc(CN3CCN(Cc4cc(OC)c(O)c(OC)c4)CC3)ccc21`?
Sm TGR block: 35µM*; HCMV antiviral: inconclusive

Results for NC(=O)C1CCN(CC(=O)N2N=CCC2c2ccccc2)CC1 (centres undefined) ?
FBPA Giardia inh: 1%; Sm TGR block: 14%; Pf growth 96h: 19%; Pf growth 48h: 46%; HCMV antiviral: -103*

What do the screens show for `Cc1ccc(Cc2nnc3n(-c4cccc(C)c4)nc(C(=O)c4ccccc4)n3c2=O)cc1`?
FBPA Giardia inh: 2%; Sm TGR block: 0%; Pf growth 96h: 3.7µM*; Pf growth 48h: 5.2µM*; HCMV antiviral: -10

What do the screens show for `C#CCNC(=O)C1=C[C@H](C2CCCCC2)C[C@H](OCCCCO)O1`?
FBPA Giardia inh: -15%; Sm TGR block: 13µM*; Pf growth 96h: inconclusive; Pf growth 48h: inconclusive; HCMV antiviral: -17

What do the screens show for `COc1cccc(-c2nc3ccccc3s2)c1O`?
FBPA Giardia inh: -8%; Pf growth 96h: 9%; Pf growth 48h: 165%; HCMV antiviral: 92

How did Cc1cccn2c(=O)c3cc(C(=O)NC4CCCC4)c(=N)n(CCc4ccccc4)c3nc12 do in these assays?
Sm TGR block: -9%; Pf growth 96h: 4.1µM*; Pf growth 48h: 0.47µM*; HCMV antiviral: -11

Results for CCN1CCN(Cc2ccc(NC(=O)c3ccc(C)c(NC(=O)C(=O)c4c[nH]c5ccccc45)c3)cc2C(F)(F)F)CC1 ?
FBPA Giardia inh: -6%; Sm TGR block: -22%; Pf growth 96h: 0.41µM*; Pf growth 48h: 0.37µM*; HCMV antiviral: -101*

Results for CCNC(=S)N1CCNC(=O)C1CC(=O)OC (centres undefined) ?
FBPA Giardia inh: -7%; Sm TGR block: -9%; Pf growth 96h: 53%; Pf growth 48h: 37%; HCMV antiviral: -72*

How did CCCCCC(=O)Nc1ccccc1N1CCOCC1 do in these assays?
FBPA Giardia inh: -1%; Sm TGR block: 26%; Pf growth 96h: 23%; Pf growth 48h: -4%; HCMV antiviral: -6

Results for CCOC(=O)/C(=C/C=C/c1ccccc1)NC(=O)c1ccccc1 ?
FBPA Giardia inh: 1%; Sm TGR block: 5%; Pf growth 96h: 10µM*; Pf growth 48h: 17%; HCMV antiviral: inconclusive

What do the screens show for `N#Cc1sc2nccc(Nc3ccccc3)c2c1N`?
HCMV antiviral: -87*

What do the screens show for `Cc1ccc(NC(=S)NNC(=O)c2c(Cl)c(C)nn2C)cc1`?
FBPA Giardia inh: 19%; Sm TGR block: -3%; Pf growth 96h: inconclusive; Pf growth 48h: 19%; HCMV antiviral: -73*

How did O=C1CC(C(=O)Nc2cccc3ccccc23)C2(CCCC2)O1 (centres undefined) do in these assays?
FBPA Giardia inh: -14%; Sm TGR block: 1%; Pf growth 96h: 1.5µM*; Pf growth 48h: 22%; HCMV antiviral: 53

What do the screens show for `CC1(C(=O)O)CCC2(C)CCC3(C)C(=CC(=O)C4C5(C)CCC(O)C(C)(C)C5CCC43C)C2C1` (centres undefined)?
Pf growth 96h: -8%; Pf growth 48h: 6%

Results for COc1ccc(S(=O)(=O)N2CCCCC2)cc1NC(=O)c1cccc(S(=O)(=O)N2CC(C)OC(C)C2)c1 (centres undefined) ?
HCMV antiviral: 8

Results for Cc1ccc(-c2sc(-c3cccnc3)nc2CC(=O)O)cc1 ?
FBPA Giardia inh: 7%; Sm TGR block: 40µM*; Pf growth 96h: -19%; Pf growth 48h: inconclusive; HCMV antiviral: -35

What do the screens show for `CN(C)C(=S)Nc1cccc(F)c1`?
FBPA Giardia inh: -3%; Sm TGR block: -7%; Pf growth 96h: 30%; Pf growth 48h: 41%; HCMV antiviral: 2

How did CN(CC(=O)Nc1cccc(F)c1)C(=O)c1cc(S(=O)(=O)N(C)C)ccc1N1CCCC1 do in these assays?
Sm TGR block: -2%; Pf growth 96h: -13%; Pf growth 48h: -8%; HCMV antiviral: 65

Results for COc1ccc(N/C(C)=C/C(=S)Nc2ccccc2)cc1 ?
FBPA Giardia inh: inconclusive; Sm TGR block: -33%; Pf growth 96h: 41%; Pf growth 48h: 45%; HCMV antiviral: -12

What do the screens show for `O=C(CN1C(=O)NC2(CCOc3ccccc32)C1=O)NCc1ccccc1` (centres undefined)?
HCMV antiviral: 29

What do the screens show for `CCOc1ccc(CCNC(=O)COC(=O)c2cccc(S(=O)(=O)N3CCCCC3)c2)cc1OCC`?
Sm TGR block: 0%; Pf growth 96h: -24%; Pf growth 48h: -10%; HCMV antiviral: -24

How did Fc1ccc(/C=N/Nc2ncnc3nc[nH]c23)cc1F do in these assays?
FBPA Giardia inh: 0%; Sm TGR block: 2%; Pf growth 96h: 9.3µM*; Pf growth 48h: inconclusive; HCMV antiviral: 101

What do the screens show for `COc1ccc(Cc2n[nH]c(=S)o2)cc1`?
FBPA Giardia inh: -27%; Sm TGR block: 35µM*; Pf growth 96h: inconclusive; Pf growth 48h: -8%; HCMV antiviral: -25

What do the screens show for `COc1ccccc1NC(=O)c1ccc(COc2ccccc2OC)o1`?
FBPA Giardia inh: 0%; Sm TGR block: 2%; Pf growth 96h: 2%; Pf growth 48h: 3%; HCMV antiviral: -29

What do the screens show for `Cc1nc(-c2ccc3c(c2)OCCCO3)cs1`?
FBPA Giardia inh: -3%; Sm TGR block: 1%; Pf growth 96h: 231%; Pf growth 48h: 333%; HCMV antiviral: 40

How did CCC(C)(C)n1nnnc1C(C(C)C)N(CCN1CCOCC1)Cc1cc2cccc(C)c2[nH]c1=O (centres undefined) do in these assays?
FBPA Giardia inh: -13%; Sm TGR block: -20%; Pf growth 96h: 13µM*; HCMV antiviral: 24
